Laboratory results from publication PMC12864922, “TDP-43 directly inhibits mRNA accumulation in neurites through modulation of mRNA stability”.
The full ranking holds about 9,900 sequences; the median of “r (bound/input frequency ratio)” is about 0.7, and the highest 2% start at about 6.5. This is one part of a sample in which the highest values are shown more often than they occur.

B1: ENSMUSG00000043670.57|Diras1|205:210 (ssRNA)
RNA: GGGAGUUCUACAGUCCGACGAUCGCUUCGAUAUCCGCAUGCUACCUGCCUCUUCACACCUCCAUAGCUUCAUCCUUUGCAGACCUCUCCCUCUAUAUCUCUUUGCUCCCCCACCCCCAUUCUAUCUGCACCCCACAACCACACACUGGAGGUUUGAUCCCUGUGGAUCUGAAAACAGGGACCUGGCUAAGGAACUGCUCAUCCCAGUCAGGCCCAGAGAGGUUACCUUGCCUCUCCAUCUCUGUCCCACACACCCCAGCCAUGCCCACUGUCCCUGUCCCUCACAUUCUAUCACUGUGACCUCCUCUUGCGGUCGCACUAGUGUGGAAUUCUCGGGUGUCAAGG
B2: ENSMUSG00000032194.139|Kank2 (ssRNA)
RNA: GGGAGUUCUACAGUCCGACGAUCGCUUCGAUAUCCGCAUGCUAGGAAAUGACCAACUUACAAGAAGUUAUGCUGACCUCCCUGUUCCCCACGGGGAGUGCUUGGCAGAGGAGACUACUUCUAGAAAUACUUUCAGACCUACAGACAAAAAAGAAAAAAGGCCAUUCCGGAGUGACUCCCAGCAUCACAGCCCAGAACCUCCUCCUCAAAGGAGAGUAAACAGAGACUGUGAUACUGACCAAGUACAGGCGCUCGCUAUGAAGCCCAUAUGUUCCUGAUUAAGAGCUGGCUGGCCUCAGAGCACCUCUUGCGGUCGCACUAGUGUGGAAUUCUCGGGUGUCAAGG
B3: ENSMUSG00000004113.476|Cacna1b|225:230 (ssRNA)
RNA: GGGAGUUCUACAGUCCGACGAUCGCUUCGAUAUCCGCAUGCUAAGAGAGAGAGAUCCAGUCAUGCAACACAAAUGGGAUCUACUUUUAAACAACAGUCCUUUGACUAGUUUGCUGCCUGAAUAAUAUUUACAAACUAAACUUUGGAUUCUGCUCUUGUUUCUACAAUGAUUUUUUGUAUAAAGCAAAGUCCUUGGAUUAAAUAAAAACAACCCAAAAAAAAAAUCAAAAUCAAAACCCAGGAUGCAACUGGGUGAUACCUGAGGACACACACACUCAGUGCGUCGGUGGAGAGGGUAUACUGCCUCUUGCGGUCGCACUAGUGUGGAAUUCUCGGGUGUCAAGG
B4: ENSMUSG00000090935.398|Synj2bp (ssRNA)
RNA: GGGAGUUCUACAGUCCGACGAUCGCUUCGAUAUCCGCAUGCUAAAUUUCCUUCUUUUCAGUAAAUUGGCCAGACUAUUAUUUUGACAUAAGAUUAUGAAGAGUUUUCCCGACAGUCUAGCAGUCACUUAACAGAUGUUGAUUGCACAUUAGUUUUGUCAGGACACCUUUAUAAAAAGAGAAAUGCACAUAUUUCAUCCAAAGGGACAUUGUGGUUACAGUUAGGAAGGAAACCCUUAAAAUGGAGUUAGUUAUCUAAGUGUAAGUUGUUUAUAUUACAGACAGCAAAAGAAAAUAGCUCCUGACUCUUGCGGUCGCACUAGUGUGGAAUUCUCGGGUGUCAAGG
B5: ENSMUSG00000043670.39|Diras1 (ssRNA)
RNA: GGGAGUUCUACAGUCCGACGAUCGCUUCGAUAUCCGCAUGCUAGCUCCUGCUCCUUCUCCCCCUCCUUCCUUCCUUUGCCUUGCCCCUCCCUCCUCCAUCUCUCUUCCCUCUUCCUGUCCCCACCAGCCUACAGUAAGGUUGGGCUCCAUCCCUGCCUCUUCACACCUCCAUAGCUUCAUCCUUUGCAGACCUCUCCCUCUAUAUCUCUUUGCUCCCCCACCCCCAUUCUAUCUGCACCCCACAACCACACACUGGAGGUUUGAUCCCUGUGGAUCUGAAAACAGGGACCUGGCUAAGGAACUCUCUUGCGGUCGCACUAGUGUGGAAUUCUCGGGUGUCAAGG
B6: ENSMUSG00000061578.1409|Ksr2 (ssRNA)
RNA: GGGAGUUCUACAGUCCGACGAUCGCUUCGAUAUCCGCAUGCUAGGACCUCAGGCCCACUGUUUUCUCCAUGUCUGUCUGUACUGACUGUUGCAGAAUGAGCUGAUGUAUGAUCUUGAUUCUCCAUUUUCCUUCUGGACCACAUGUCUCUUCCUUUUCCUUUUUAGAUCUGUCUUGCUCUCUGUCUCUCUCACUCAUUGCCAACAUGUUGCUGGGAAAGAAUAUUUGAUUUAGAUGCCAAUCAGGAAGGCAAGUAGGAUGGAUGGAUGAGUGAGUGGAUAGGUAGGUAUAUAAAUGGAUGGAUGCUCUUGCGGUCGCACUAGUGUGGAAUUCUCGGGUGUCAAGG
B7: ENSMUSG00000043670.206|Diras1 (ssRNA)
RNA: GGGAGUUCUACAGUCCGACGAUCGCUUCGAUAUCCGCAUGCUAGAUGAGGGUGACUUAGAAUUCUGUGUUUAUGUGCCUGUGUGUGUGGAUGGGUGUGUGUCUGUCUUGGGAUGGGGUGUUCUUGCACCACUUUGUGUUCUUAGUGAGACCACAGUGUAAGUGGCCGUGUGUGUGUGUGGGGGGGGGCACCUAGACAUUGUGGUGUGUCUGUAUGGCUCUGUGUUUUCAGGGGUGGGUGACACAGGCCUGUCUGAUGAGCACCAGGUCUGUUCCAGGCUGUGGCAAGCUGGCUCCUGGCUCAGCUCUUGCGGUCGCACUAGUGUGGAAUUCUCGGGUGUCAAGG
B8: ENSMUSG00000043670.204|Diras1|34:38;48:57;63:70;103:107;136:148;172:177;180:184;189:193 (ssRNA)
RNA: GGGAGUUCUACAGUCCGACGAUCGCUUCGAUAUCCGCAUGCUAGUGUCCCACCCAGAUGAGGGUGACUUAGAAUUCACACAUUAUGUGCCACACACACACGAUGGCACACACACUGUCUUGGGAUGGGGUGUUCUUGCACCACUUACACAUCUUAGUGAGACCACAGUGUAAGUGGCCCACACACACACACGGGGGGGGCACCUAGACAUUGUGCACACACUCAUACGCUCACACAUUUCAGGGGUGGGUGACACAGGCCUGUCUGAUGAGCACCAGGUCUGUUCCAGGCUGUGGCAAGCUGGCUCUUGCGGUCGCACUAGUGUGGAAUUCUCGGGUGUCAAGG

target: TDP-43 (Homo sapiens, UniProt Q13148 1-414); assay: RNA Bind-n-Seq with designed 260-mer pool; 25 mM Tris-HCl, 150 mM KCl, 3 mM MgCl2, BSA (printed 500 mg/mL), 20 units/mL SUPERase IN; pH not stated; 500 nM RNA pool, 1 h, 4 C; TDP-43 5, 50, 500 nM; high values mean tight binding; conditions: protein: recombinant; tags: SBP (GST cleaved off with PreScission; pGEX-GST-SBP)
Sequence (Q13148 whole entry): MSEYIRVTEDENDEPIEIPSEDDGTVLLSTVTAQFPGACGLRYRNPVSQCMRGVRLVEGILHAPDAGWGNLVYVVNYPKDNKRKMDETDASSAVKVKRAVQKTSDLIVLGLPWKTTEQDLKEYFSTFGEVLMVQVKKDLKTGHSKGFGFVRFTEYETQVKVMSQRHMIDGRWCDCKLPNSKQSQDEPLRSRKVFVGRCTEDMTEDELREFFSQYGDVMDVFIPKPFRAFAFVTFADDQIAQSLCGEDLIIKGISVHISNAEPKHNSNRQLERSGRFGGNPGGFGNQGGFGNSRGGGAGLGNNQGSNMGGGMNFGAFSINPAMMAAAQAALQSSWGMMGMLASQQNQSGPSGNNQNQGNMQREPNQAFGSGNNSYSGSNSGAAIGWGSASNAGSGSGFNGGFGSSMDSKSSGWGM
Outline: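 Binding (R) is the ratio of each oligo's mapped-read-normalized abundance in the bound fraction to its abundance in the input. To obtain it, SBP-tagged recombinant TDP-43 (5, 50 or 500 nM) on streptavidin beads was incubated with 500 nM of an in vitro-transcribed 260-nt 3′ UTR oligo pool for 1 h at 4 °C in 25 mM Tris-HCl, 150 mM KCl, 3 mM MgCl2, BSA and SUPERase IN. The RNA retained after washing was released with biotin, then reverse transcribed, amplified by PCR and sequenced.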

| Binder | binding signal |
| --- | --- |
| B1 | 2.63 R (bound/input frequency ratio) |
| B2 | 0.307 R (bound/input frequency ratio) |
| B3 | 0.46 R (bound/input frequency ratio) |
| B4 | 0.033 R (bound/input frequency ratio) |
| B5 | 5.05 R (bound/input frequency ratio) |
| B6 | 1.55 R (bound/input frequency ratio) |
| B7 | 6.69 R (bound/input frequency ratio) |
| B8 | 1.1 R (bound/input frequency ratio) |
